Some test systems named below: DU-145 prostate; K-562 leukemia; MDA-MB-231 breast; RXF 393 renal; SF-268 CNS; SF-295 CNS; SF-539 CNS; UACC-257 melanoma; M14 melanoma; HT29 colon; SNB-75 CNS; SNB-19 CNS; U251 CNS; PC-3 prostate; SK-MEL-5 melanoma; UACC-62 melanoma; LOX IMVI melanoma; SK-MEL-28 melanoma; HCT-15 colon.
What all share (assay): NCI-60 one-dose screen, 48 h (100 = growth as untreated, 0 = no growth, -100 = all killed)
Common to all, as to conditions: 10 µM

The panel holds about 83,000 compounds, 20% with a hit somewhere; the sample as a whole holds those more often.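 For each line, cells grew in 96-well plates with the test compound present at a single concentration for 48 hours.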 A number with no mark means an inactive call. Active and inactive are the calls of the source. How the source made its calls: active means growth percent below 10; inactive means the rest.

With `O=C(O)c1ccccc1C(=O)c1cccc2c(F)cccc12`, the growth in the test on DU-145 prostate is 112%; in the test on K-562 leukemia, 108%; with MDA-MB-231 breast, 99.2%; in the test with RXF 393 renal, 114%; in the test with SF-268 CNS it was 111%; in the test on SF-295 CNS, 122%. The growth in the test with SF-539 CNS is 104%; with UACC-257 melanoma it was 98.4%; with M14 melanoma it was 103%; in the test with HT29 colon it was 115%; in the test on SNB-75 CNS, 86.2%; with SNB-19 CNS, 98.3%. For the same compound, the growth with U251 CNS is 98.7%; with PC-3 prostate, 92.5%; in the test with SK-MEL-5 melanoma, 108%; with UACC-62 melanoma it was 97.7%; with LOX IMVI melanoma, 92.8%; in the test on SK-MEL-28 melanoma it was 111%.

As for `CC(=O)Nc1nc(C)c(C(=O)NNC=O)s1`, the growth with DU-145 prostate was 108%; in the test on K-562 leukemia, 54.8%; with MDA-MB-231 breast, 106%; in the test with RXF 393 renal it was 109%; in the test on SF-268 CNS, 94.8%; with SF-295 CNS, 112%. The growth in the test with SF-539 CNS was 102%; with UACC-257 melanoma it was 106%; in the test on M14 melanoma, 120%; in the test with HCT-15 colon it was 99.5%; with SNB-75 CNS it was 94.8%; with SNB-19 CNS it was 117%. Further, the growth in the test with U251 CNS is 109%; in the test on PC-3 prostate, 91.6%; with SK-MEL-5 melanoma it was 104%; with UACC-62 melanoma, 97.1%; in the test with LOX IMVI melanoma, 104%; in the test with SK-MEL-28 melanoma it was 104%.

In the case of `COC(=O)CCCCCCCCC(C)c1ccc(C(C)=O)cc1` (configuration not stated), the growth with DU-145 prostate is 108%; in the test on K-562 leukemia it was 92.3%; in the test on MDA-MB-231 breast, 119%; with RXF 393 renal, 111%; in the test with SF-268 CNS it was 104%; in the test with SF-295 CNS, 92.1%. Moreover, the growth in the test with SF-539 CNS is 101%; with UACC-257 melanoma, 119%; in the test with M14 melanoma it was 121%; in the test with HT29 colon, 101%; in the test on SNB-75 CNS it was 122%; in the test on SNB-19 CNS, 110%. Further, the growth with U251 CNS is 107%; in the test with PC-3 prostate, 106%; with SK-MEL-5 melanoma it was 111%; in the test with UACC-62 melanoma, 116%; in the test on LOX IMVI melanoma, 98.2%; in the test with SK-MEL-28 melanoma, 130%.

Turning to `COc1ccc2c(c1)/C(=C/c1cc(OC)c(OC)c(OC)c1)C(=O)N2C`, the growth in the test with DU-145 prostate was -0.621% (active); in the test with K-562 leukemia, 0.985% (active); with MDA-MB-231 breast, 20.9%; with RXF 393 renal, -60.8% (active); in the test on SF-268 CNS, 0.418% (active); in the test with SF-295 CNS, -30.1% (active). Also, the growth was -22% (active) in the test on SF-539 CNS; -6.05% (active) in the test on UACC-257 melanoma; 8.46% (active) in the test with M14 melanoma; 12.6% with HCT-15 colon; 11.8% in the test on HT29 colon; -14.6% (active) in the test with SNB-75 CNS. Moreover, the growth in the test with SNB-19 CNS was 4.75% (active); in the test with U251 CNS, 5.64% (active); in the test with SK-MEL-5 melanoma, -12.7% (active); in the test with UACC-62 melanoma, 18.9%; in the test on LOX IMVI melanoma it was 10.8%; in the test on SK-MEL-28 melanoma it was 28.8%.

Regarding `Cc1ccc(NS(=O)(=O)c2ccccc2)c(NS(=O)(=O)c2ccccc2)c1`, the growth in the test on DU-145 prostate was 92.8%; in the test with K-562 leukemia it was 108%; in the test on MDA-MB-231 breast, 103%; with RXF 393 renal, 130%; in the test on SF-268 CNS, 102%; with SF-295 CNS, 104%. In addition, the growth with SF-539 CNS was 110%; in the test on UACC-257 melanoma, 107%; in the test on M14 melanoma, 102%; with HT29 colon it was 102%; in the test with SNB-75 CNS it was 90.5%; with SNB-19 CNS, 95.2%. Moreover, the growth in the test on U251 CNS was 98.6%; in the test on PC-3 prostate it was 94.6%; with SK-MEL-5 melanoma it was 104%; with UACC-62 melanoma, 87.9%; in the test on LOX IMVI melanoma, 94.5%; in the test with SK-MEL-28 melanoma, 116%.

As for `COc1ccc(-c2ccccc2)cc1C(=O)c1ccc(-c2ccccc2)cc1`, the growth in the test on DU-145 prostate is 94%; in the test on K-562 leukemia, 20.8%; in the test with MDA-MB-231 breast it was 96.8%; in the test with RXF 393 renal it was 85.7%; in the test with SF-268 CNS, 88.5%; in the test with SF-295 CNS, 53.4%. Moreover, the growth with SF-539 CNS is 88.4%; with UACC-257 melanoma it was 106%; in the test with M14 melanoma, 52%; in the test with HCT-15 colon it was 63.1%; in the test on HT29 colon, 41.8%; with SNB-75 CNS, 87.5%. Further, the growth with U251 CNS is 77%; in the test on PC-3 prostate, 71.6%; in the test with SK-MEL-5 melanoma it was 73.1%; in the test with UACC-62 melanoma, 62.2%; with LOX IMVI melanoma, 77%; with SK-MEL-28 melanoma, 76.5%.

With `Cc1cn(C(=O)/C(Cl)=C(/Cl)C(=O)O)c2ccccc12`, the growth in the test on DU-145 prostate is 113%; with K-562 leukemia, 97.9%; with MDA-MB-231 breast it was 96.3%; with RXF 393 renal, 112%; in the test with SF-268 CNS, 103%; in the test with SF-295 CNS, 112%. The growth with SF-539 CNS is 111%; with UACC-257 melanoma it was 111%; in the test with M14 melanoma, 99.7%; in the test with HCT-15 colon, 105%; in the test with HT29 colon, 110%; with SNB-75 CNS, 73%. Also, the growth in the test with SNB-19 CNS was 106%; with U251 CNS it was 114%; with PC-3 prostate, 83.6%; in the test on SK-MEL-5 melanoma, 104%; in the test on UACC-62 melanoma, 94%; in the test with LOX IMVI melanoma, 93.7%. For the same compound, the growth in the test on SK-MEL-28 melanoma was 112%.

`COc1ccccc1Cn1cc2c(c1-c1ccccc1)CCc1cnoc1-2`: the growth is 51.8% with DU-145 prostate; 19% in the test on K-562 leukemia; 56% in the test on MDA-MB-231 breast; 38.3% in the test on RXF 393 renal; 37.5% with SF-268 CNS; -3.81% (active) in the test on SF-295 CNS. The growth in the test with SF-539 CNS is 11%; with UACC-257 melanoma, 50%; in the test with M14 melanoma it was 34.5%; in the test with HT29 colon it was 12.4%; in the test with SNB-75 CNS, 15.6%; in the test with SNB-19 CNS, 53.5%. Besides, the growth is 39.7% in the test with U251 CNS; 18.1% with SK-MEL-5 melanoma; 50.1% with UACC-62 melanoma; 38.1% with LOX IMVI melanoma; 58.3% in the test on SK-MEL-28 melanoma.

As to `COc1cc(Cn2c(-c3ccccc3)c(Cl)c3c2-c2oncc2CC3)cc(OC)c1`, the growth in the test with DU-145 prostate was 95.9%; in the test on K-562 leukemia, 12.9%; with MDA-MB-231 breast, 67.5%; with RXF 393 renal, 115%; in the test on SF-268 CNS it was 68.8%; in the test with SF-295 CNS, 61%. Besides, the growth with SF-539 CNS is 93.9%; in the test on UACC-257 melanoma, 86%; in the test on M14 melanoma, 79%; in the test with HCT-15 colon, 80.8%; in the test on SNB-75 CNS, 94.8%; in the test with SNB-19 CNS, 85.3%. Besides, the growth with U251 CNS is 37.3%; in the test on PC-3 prostate, 60.8%; with SK-MEL-5 melanoma it was 109%; in the test on UACC-62 melanoma, 55.4%; in the test with LOX IMVI melanoma, 73.8%; in the test with SK-MEL-28 melanoma, 92.3%.

These data come from PubChem BioAssay (NCI).
